# FID counter: displaces DNA intercalator in HCV helicase counter-screen; DNA fluorescent intercalator displacement, fluorescence; inhibition, % at 7.9 µM; actives 0.17% (n = 290,000); AID 1845; in the data active = inhibition above about 37%;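 also: 0% = vehicle and 100% = reference compound; higher means more ethidium bromide displaced from hairpin DNA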
# dFosB act: mouse delta FosB homodimer activation. P13346. purified delta FosB, TAMRA-CDK5 oligo fluorescence polarization; percent of positive-control signal above neutral wells. activation, % at 25 µM. actives 0.99% (n = 340,000). AID 493131;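 active = mean activation above about 17%, with every replicate also reaching it, limit read from the data, passing the limit was not always enough; inconclusive = only one of the two conditions met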
# Target sequence (P13346 whole entry, looked up): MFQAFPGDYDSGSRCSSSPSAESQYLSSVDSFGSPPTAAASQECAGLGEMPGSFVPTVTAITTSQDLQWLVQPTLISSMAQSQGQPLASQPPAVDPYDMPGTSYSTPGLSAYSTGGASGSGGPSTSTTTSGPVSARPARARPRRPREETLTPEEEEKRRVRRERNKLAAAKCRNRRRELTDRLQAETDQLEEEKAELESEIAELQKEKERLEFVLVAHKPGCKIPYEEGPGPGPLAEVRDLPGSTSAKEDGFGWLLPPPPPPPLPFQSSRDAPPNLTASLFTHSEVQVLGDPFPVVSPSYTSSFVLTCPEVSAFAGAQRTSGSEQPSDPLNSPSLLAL
# MEKK2 WT-MEK5: raises or lowers MEK5 binding to wildtype human MEKK2 PB1 domain | Q9Y2U5 | bead flow cytometry, Alexa488-MEK5 binding to MEKK2 WT; actives lie on both sides | binding response (% of control), % at 10 µM | actives 1.1% (n = 290,000) | AID 1531; in the data active = binding response below about 67% or above about 130%; inconclusive = no clear call, values can overlap the other calls; inactive = in between
# MEKK3 PB1 HTS: modulators (inhibitors or enhancers) of MEK5 binding to human MEKK3 PB1 domain; Q99759; bead-based flow cytometry, Alexa488-MEK5 binding to MEKK3; actives lie on both sides; 0 = blocked by unlabeled MEK5, 100 = vehicle; binding response (% of control), % at 10 µM; actives 1.4% (n = 290,000);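 active = binding response more than 3 SD above or below the average of its plate-row segment, actives on both sides; inconclusive = wells at one plate position flagged as instrument error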;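 also: Alexa488 bead fluorescence after subtracting the streptavidin-only scavenger bead signal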
# MEKK2 mut-MEK5: signal of MEK5 binding to mutant human MEKK2 PB1 domain; bead flow cytometry, Alexa488-MEK5 binding to MEKK2 mutant; percent response, % at 10 µM; actives 0.35% (n = 290,000); AID 1530; in the data active = percent response above about 24%, passing the limit was not always enough
# MEKK2wt confirm: raises or lowers MEK5 binding to wildtype human MEKK2, retest. shares compounds with MEKK3 PB1 HTS. actives 2.4% (n = 5,900). bead flow cytometry, Alexa488-MEK5 binding to MEKK2 WT; actives lie on both sides. binding response (% of control), % at 10 µM; in the data active = binding response below about 16% or above about 210%; inactive = in between
# MEKK2mut confirm: signal of MEK5 binding to mutant human MEKK2, retest; actives 2% (n = 5,900); bead flow cytometry, Alexa488-MEK5 binding to MEKK2 mutant; percent response, % at 10 µM; AID 1893; shares compounds with MEKK3 PB1 HTS; in the data active = percent response mostly above about 71%, no sharp cut-off; inactive = mostly below about 38%;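 also: higher means compound restores mutant binding toward wildtype level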
# MEKK3 confirm: MEKK3-MEK5 PB1 inhibition, single concentration confirmation | shares compounds with MEKK3 PB1 HTS | bead flow cytometry, Alexa488-MEK5 binding to MEKK3; stronger effect = lower value | binding response (% of control), % at 10 µM | actives 1.8% (n = 5,900);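 active = binding response below 72% of control, or above a set upper limit, though filed actives all read lower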;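 also: 100% = DMSO only wells and 0% = binding blocked by excess unlabeled MEK5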
# * = called active by the depositor; ? = inconclusive; · = no result shown; [ ] = remark or other dose. Rows were chosen to be rich in hits. Some 2.9% of all compounds tested hit in one or more screens of this group.
SMILES,FID counter,dFosB act,MEKK2 WT-MEK5,MEKK3 PB1 HTS,MEKK2 mut-MEK5,MEKK2wt confirm,MEKK2mut confirm,MEKK3 confirm
CCC(=O)NCCNc1ccc([N+](=O)[O-])cn1,5.2,·,93.0,74.0*[inhibitor],-1.0,103.0,-1.0,99.0
CC1CCN(CCCNC(=O)c2ccc(Cn3c(=S)[nH]c4ccc(Br)cc4c3=O)cc2)CC1,23.8,·,166.0*,103.0,38.0,190.0,50.0,108.0
CCN(CC)CCNC(=O)C(=O)NCC1OCCN1S(=O)(=O)c1cccs1 (stereo unspecified),-0.2,-0.1,137.0*,103.0,20.0,109.0,5.0,101.0
COC(=O)c1c(NS(=O)(=O)Cc2ccccc2)sc2c1CCCC2,-14.9,0.1,95.0,95.0,-1.0,·,·,·
COc1ccc(N(CC(=O)N2CCN(Cc3ccccc3)CC2)S(C)(=O)=O)c(OC)c1,-19.4,-1.6,102.0,97.0,1.0,·,·,·
O=C(N/N=C/c1ccc([N+](=O)[O-])cc1)c1cccs1,2.4,·,98.0,96.0,-2.0,·,·,·
N#Cc1cnc(SCC(=O)NNC(=O)COc2cccc3ccccc23)nc1N,-4.3,-3.4,95.0,94.0,5.0,·,·,·
S=C(NC1CCCCC1)N(CCc1ccccc1)CCc1ccccc1,-1.2,4.4,125.0,107.0,51.0*,108.0,0.0,101.0
COc1cc2ccccc2cc1C(=O)NC(=S)Nc1cc(C(=O)O)ccc1C,-5.7,-7.6,110.0,129.0*,0.0,100.0,0.0,103.0
O=C(OCCOc1cccc(Cl)c1)c1cc(S(=O)(=O)N2CCCCC2)ccc1N1CCOCC1,·,-3.2,·,·,·,·,·,·
C=CCN(c1ccccc1)S(=O)(=O)c1ccc2c(c1)N(C(C)=O)CCO2,-31.9,0.7,96.0,90.0,-4.0,·,·,·
CCN(CC)CCCCN1c2ccccc2Sc2ccccc21,17.1,-4.7,136.0*,109.0,12.0,138.0,26.0,109.0
NC(=O)CSc1nnc(COc2ccccc2)n1Cc1ccco1,-3.1,-8.1,120.0,131.0*,0.0,96.0,-3.0,97.0
COc1ccc2c(c1)c(C(C)=O)c(C)n2-c1ccccc1,-8.4,-8.5,86.0,76.0*[inhibitor],-8.0,104.0,4.0,110.0
O=C(NNC(=O)c1cccnc1SCc1cccc([N+](=O)[O-])c1)c1ccc(F)cc1,6.5,6.6,104.0,107.0,-1.0,·,·,·
CCC(C)(C)c1ccc(OCCCC[n+]2cccc(C)c2)c(C(C)(C)CC)c1,21.2,6.4,191.0*,107.0,44.0,192.0,81.0*,111.0
CC(/C=C/c1ccco1)=N\NC(=O)C(O)c1ccccc1 (stereo unspecified),-2.6,-4.1,110.0,133.0*,0.0,104.0,11.0,99.0
COc1ccc([N+](=O)[O-])cc1NC(=O)COC(=O)Cc1cc(OC)c(OC)c(OC)c1,-10.3,-1.7,99.0,99.0,-1.0,·,·,·
O=S(=O)(c1ccc2ccccc2c1)N1CCCOC1,-3.3,5.6,105.0,101.0,0.0,·,·,·
CCCNS(=O)(=O)c1ccc(CCC(=O)N2CCN(c3ccc(F)cc3)CC2)cc1,-30.1,1.6,102.0,100.0,-1.0,·,·,·
COC(=O)/C=C1\S/C(=N/N=C/c2ccccc2)NC1=O,-1.8,-6.4,107.0,139.0*,1.0,94.0,-5.0,97.0
C#CCOCCOCCOCCNc1nc(N2CCN(C(=O)[C@H](CCCCN)n3cc(C(N)[C@H](C)CC)nn3)CC2)nc(N2CCN(C(=O)[C@H](CCC(=O)O)n3cc(C(N)[C@H](C)CC)nn3)CC2)n1 (stereo partly specified),29.8,6.1,106.0,100.0,1.0,·,·,·
Cc1cccc(C)c1NC(=O)CCn1cnc2ccccc2c1=O,-2.4,-0.8,-2.0*[inhibitor],1.0*[inhibitor],-22.0,101.0,3.0,97.0
CN(C)c1ncc(CN2CCC(C(=O)Nc3ccc(-n4cccn4)cc3)CC2)s1,5.1,-4.2,104.0,100.0,4.0,·,·,·
Nc1nonc1-n1nnc(C(=O)N/N=C/c2c(F)cccc2Cl)c1-c1ccc2c(c1)OCO2,-22.3,4.1,93.0,100.0,1.0,·,·,·
SMILES,FID counter,dFosB act,MEKK2 WT-MEK5,MEKK3 PB1 HTS,MEKK2 mut-MEK5,MEKK2wt confirm,MEKK2mut confirm,MEKK3 confirm
O=C(CCC(=O)Nc1ccc(F)cc1)N/N=C/c1ccccc1O,1.1,-2.3,124.0,149.0*,5.0,106.0,8.0,107.0
C=C(C)c1cccc(C(C)(C)NC(=O)NCc2ccc(OC)c(OC)c2)c1,-21.4,-3.8,102.0,104.0,5.0,·,·,·
Cn1c(=O)c2c(nc(NCC3CCCC(CN)C3)n2Cc2ccc(Cl)cc2Cl)n(C)c1=O (stereo unspecified),11.8,7.3,141.0*,104.0,30.0*,185.0,48.0,109.0
O=C1Nc2ccccc2/C1=C\c1cccn1-c1ccc(OC(F)(F)F)cc1,-8.7,-2.2,92.0,101.0,-8.0,·,·,·
O=C(Nc1ccc(Br)cc1)c1cccc(S(=O)(=O)Nc2ccccn2)c1,-15.3,-7.3,98.0,99.0,-1.0,·,·,·
CCCCN(C(=O)c1cccs1)c1c(N)n(Cc2ccccc2)c(=O)[nH]c1=O,·,0.4,·,·,·,·,·,·
CCCN1C2CCCC1CC(NC(=S)Nc1ccc(OC)cc1)C2 (stereo unspecified),7.5,-4.3,105.0,102.0,4.0,·,·,·
COc1ccc(-c2cc(C#N)nc(N3CCNCC3)n2)cc1,8.5,-110.3,215.0*,84.0,57.0*,223.0*,71.0*,95.0
O=C1C=CC(=O)N1CCCCCCN1C(=O)C=CC1=O,-5.8,·,101.0,106.0,62.0*,104.0,-2.0,101.0
O=C(COc1coc(CN2CCc3ccccc32)cc1=O)Nc1ccc([N+](=O)[O-])cc1,·,2.2,·,·,·,·,·,·
CCCCCCOC(=O)Sc1nc2ccccc2o1,-4.0,-1.9,96.0,103.0,3.0,·,·,·
CCOc1ccc(N2CCc3c(C)nc(SC)nc32)cc1,-7.6,-6.6,103.0,108.0,-3.0,·,·,·
CC(=O)NNC(=O)CCn1nnc(-c2ccc(Cl)cc2)n1,2.8,1.1,97.0,100.0,-5.0,·,·,·
Cc1oc(-c2ccccc2)nc1CSc1nc2c(c(=O)[nH]1)CCC2,-7.2,-15.1,74.0,60.0*[inhibitor],-8.0,109.0,4.0,102.0
C#CCOCCOCCOCCNc1nc(N2CCN(C(=O)[C@H](CCCCN)n3cc(CCCC)nn3)CC2)nc(N2CCN(C(=O)[C@H](CCCCN)n3cc(CCCC)nn3)CC2)n1,27.2,15.1,159.0*,110.0,13.0,152.0,32.0,104.0
COc1ccc(C2CC2/C(C)=N/OC(=O)c2cccs2)cc1 (stereo unspecified),-12.0,-7.6,105.0,99.0,1.0,·,·,·
COc1ccccc1NS(=O)(=O)c1cc([N+](=O)[O-])ccc1N/N=C/c1sc(N2CCOCC2)nc1-c1ccccc1,0.3,-7.5,65.0,81.0,205.0*,85.0,-10.0,94.0
CC(=O)Nc1ccc(S(=O)(=O)NCc2ccc3[nH]c(C)cc3c2)cc1,-2.4,-0.7,72.0*[inhibitor],80.0*[inhibitor],-9.0,83.0,2.0,94.0

# High-throughput results deposited in PubChem by several laboratories.
